Results filed as inconclusive are left out. Some structures have more than one record in an assay (separate samples or runs), and their calls can disagree. Activity calls are given as the source filed them. How the source made its calls, unless noted: active means hit-call score of the fitted dose curve at least 0.9, where 1 is the maximum; inactive means score below 0.9.
Legend:
[1] = target: Glucocorticoid receptor (Homo sapiens) (UniProt P04150); assay: ATG_GR_TRANS: Attagene TRANS-FACTORIAL HepG2 Assay for human Glucocorticoid Receptor (GR) (AID 2282978; active means hit-call score of the fitted dose curve at least 0.9, where 1 is the maximum;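 further: activators score as hits since higher reporter transcript over DMSO is fitted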); conditions: HepG2 Attagene TRANS GR reporter, mRNA transcription
Glucocorticoid receptor (Homo sapiens), sequence (P04150 whole entry, looked up): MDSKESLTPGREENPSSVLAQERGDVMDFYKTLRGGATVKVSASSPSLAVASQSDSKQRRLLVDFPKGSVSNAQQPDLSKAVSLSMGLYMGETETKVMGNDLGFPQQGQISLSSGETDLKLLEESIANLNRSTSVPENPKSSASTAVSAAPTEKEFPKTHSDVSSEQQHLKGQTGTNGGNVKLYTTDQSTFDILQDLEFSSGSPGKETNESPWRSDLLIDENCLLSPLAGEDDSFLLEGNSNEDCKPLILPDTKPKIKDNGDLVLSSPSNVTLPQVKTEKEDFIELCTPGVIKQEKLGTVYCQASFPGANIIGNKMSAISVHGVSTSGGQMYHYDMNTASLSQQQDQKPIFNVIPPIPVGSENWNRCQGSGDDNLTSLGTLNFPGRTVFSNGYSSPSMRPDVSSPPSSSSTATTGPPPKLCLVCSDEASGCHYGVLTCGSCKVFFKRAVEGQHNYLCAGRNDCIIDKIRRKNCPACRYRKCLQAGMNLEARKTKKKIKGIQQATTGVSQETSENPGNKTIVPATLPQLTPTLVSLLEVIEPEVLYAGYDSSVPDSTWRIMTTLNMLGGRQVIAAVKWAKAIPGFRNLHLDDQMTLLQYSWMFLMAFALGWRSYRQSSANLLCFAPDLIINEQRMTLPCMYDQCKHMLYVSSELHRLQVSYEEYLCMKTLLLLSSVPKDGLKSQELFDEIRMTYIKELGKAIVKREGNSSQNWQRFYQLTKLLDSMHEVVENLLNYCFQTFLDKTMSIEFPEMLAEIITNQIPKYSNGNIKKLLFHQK
Summary of the method: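 After 24 h incubation with test chemical, transfected HepG2 cells were lysed for RNA; reporter cDNA was amplified, FAM-labelled, HpaI-digested and sized on a capillary analyser. Signal gain relative to DMSO was scored.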

[2] = ATG_M_06_TRANS: Attagene TRANS-FACTORIAL HepG2 Assay for M06 Transcription Factor (Internal Marker) (AID 2282983; active means hit-call score of the fitted dose curve at least 0.9, where 1 is the maximum); conditions: HepG2 Attagene TRANS M06 internal marker reporter
Summary of the method: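 Background-control reporter readout: after 24 h chemical exposure of transiently transfected HepG2 (GAL4-UAS reporter units), mRNA quantified by RT-PCR with fluorescent labeling and capillary electrophoresis. Gain-of-signal fitting against DMSO baseline.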

[3] = ATG_M_32_TRANS: Attagene TRANS-FACTORIAL HepG2 Assay for M32 Transcription Factor (Internal Marker) (AID 2282984; active means hit-call score of the fitted dose curve at least 0.9, where 1 is the maximum;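 further: transcript level of a background control reporter unit measured by RT-PCR and capillary electrophoresis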); conditions: HepG2 Attagene TRANS M32 internal marker reporter
Summary of the method: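 Read-out: fluorescent reporter cDNA fragments resolved by capillary electrophoresis after RT-PCR of total RNA. Transfected HepG2 cells were exposed to chemical for 24 h. Activity scored in the positive direction relative to DMSO.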

[4] = target: Nuclear respiratory factor 1 (Homo sapiens) (UniProt Q16656); assay: ATG_NRF1_CIS: Attagene CIS-FACTORIAL HepG2 Assay for human Nuclear Respiratory Factor 1 (NRF1) Orphan Gene (AID 2282987); conditions: HepG2 NRF1 cis-element reporter, Attagene multiplex; actives raise or lower the signal
Nuclear respiratory factor 1 (Homo sapiens), sequence (Q16656 whole entry, looked up): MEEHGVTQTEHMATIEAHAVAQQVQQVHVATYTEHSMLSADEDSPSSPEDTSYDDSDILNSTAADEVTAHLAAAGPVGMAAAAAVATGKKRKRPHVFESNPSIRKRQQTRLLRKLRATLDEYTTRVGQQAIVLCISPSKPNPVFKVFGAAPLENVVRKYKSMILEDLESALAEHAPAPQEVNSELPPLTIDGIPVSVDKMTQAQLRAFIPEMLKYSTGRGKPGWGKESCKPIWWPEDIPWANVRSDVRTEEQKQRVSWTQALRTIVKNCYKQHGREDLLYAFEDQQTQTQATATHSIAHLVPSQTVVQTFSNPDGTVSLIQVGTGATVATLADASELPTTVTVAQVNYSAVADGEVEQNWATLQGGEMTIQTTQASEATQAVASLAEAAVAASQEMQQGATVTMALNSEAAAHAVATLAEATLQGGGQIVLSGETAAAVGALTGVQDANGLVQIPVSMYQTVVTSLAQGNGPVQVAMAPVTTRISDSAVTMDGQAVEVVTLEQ
Summary of the method: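 Measured: fluorescent reporter-specific RT-PCR products from transfected HepG2 cells, separated by capillary electrophoresis. Exposure lasted 24 h. Analysis used bidirectional curve fitting with DMSO as negative control.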

[5] = ATG_NFI_CIS: Attagene CIS-FACTORIAL HepG2 Assay for human Nuclear Factor I (NFI) (AID 2282989); conditions: HepG2 cis-regulatory reporter, NFI response element transcription; actives raise or lower the signal
Summary of the method: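 Multiplexed cis-reporter system in human HepG2 cells reports native TF activity as reporter mRNA induction 24 h post-dose. Fragments labelled with 6-FAM, HpaI-digested and resolved by capillary electrophoresis; activity fitted both directions versus DMSO.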

[6] = target: Myc proto-oncogene protein (Homo sapiens) (UniProt P01106); assay: ATG_Myc_CIS: Attagene CIS-FACTORIAL HepG2 Assay for human Myelocytomatosis (Myc) Proto-Oncogene Transcription Factor (AID 2282990); conditions: HepG2, Attagene cis-reporter transcription factor activity; actives raise or lower the signal
Myc proto-oncogene protein (Homo sapiens), sequence (P01106 whole entry, looked up, the tested form may be a part): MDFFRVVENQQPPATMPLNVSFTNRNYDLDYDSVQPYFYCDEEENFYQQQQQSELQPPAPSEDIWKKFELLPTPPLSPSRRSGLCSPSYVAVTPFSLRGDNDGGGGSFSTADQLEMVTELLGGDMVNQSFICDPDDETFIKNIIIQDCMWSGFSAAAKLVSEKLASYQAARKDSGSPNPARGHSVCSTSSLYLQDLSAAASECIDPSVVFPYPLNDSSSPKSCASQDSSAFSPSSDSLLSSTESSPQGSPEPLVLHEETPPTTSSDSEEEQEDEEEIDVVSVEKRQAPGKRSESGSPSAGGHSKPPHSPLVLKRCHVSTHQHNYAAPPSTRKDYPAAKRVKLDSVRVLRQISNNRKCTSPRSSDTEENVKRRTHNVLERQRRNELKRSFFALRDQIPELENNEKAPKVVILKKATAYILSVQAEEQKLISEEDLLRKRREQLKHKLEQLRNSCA
Summary of the method: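 Fluorescence intensity of reporter-specific cDNA fragments, separated by capillary electrophoresis, gives the signal. Transfected HepG2 cells carrying cis-promoter reporter constructs are incubated with compound for 24 h; DMSO serves as baseline.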

[7] = ATG_NF_kB_CIS: Attagene CIS-FACTORIAL HepG2 Assay for human Nuclear Factor Kappa B (NF-kB) (AID 2282991); conditions: HepG2 Attagene cis-factorial NF-kB reporter mRNA; actives raise or lower the signal
Summary of the method: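 Fluorescence of labelled RT-PCR products separated by capillary electrophoresis gives reporter mRNA levels from transfected HepG2 cells exposed 24 h; values are fitted in both directions relative to DMSO.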

[8] = ATG_NRF2_ARE_CIS: Attagene CIS-FACTORIAL HepG2 Assay for human Nuclear Factor Erythroid 2 Related Factor 2 (NFR2) response to Antioxidant Response Elements (ARE) (AID 2282992); conditions: HepG2 Attagene ARE/NRF2 reporter, transcription factor activity; actives raise or lower the signal
Summary of the method: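 Endogenous transcription factor activity in human liver HepG2 cells is tracked via a cis-element-driven reporter within a multiplexed set. mRNA induction is read by RT-PCR and capillary electrophoresis after 24 h, with DMSO as baseline.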

[9] = ATG_Oct_MLP_CIS: Attagene CIS-FACTORIAL HepG2 Assay for human Octamer-Binding Transcription Factor (Oct) (AID 2282993); conditions: HepG2 Attagene cis-factorial Oct reporter, mRNA; actives raise or lower the signal
Summary of the method: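 After 24 h compound exposure, transfected HepG2 cells were lysed for total RNA; reporter-specific cDNA was PCR-amplified, fluorescently labelled and sized by capillary electrophoresis. Bidirectional curve fitting used DMSO as baseline.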

[10] = target: Cellular tumor antigen p53 (Homo sapiens) (UniProt P04637); assay: ATG_p53_CIS: Attagene CIS-FACTORIAL HepG2 Assay for human p53 Transcription Factor (AID 2282994); conditions: HepG2 p53 cis-element reporter, Attagene mRNA; actives raise or lower the signal
Cellular tumor antigen p53 (Homo sapiens), sequence (P04637 whole entry, looked up, the tested form may be a part): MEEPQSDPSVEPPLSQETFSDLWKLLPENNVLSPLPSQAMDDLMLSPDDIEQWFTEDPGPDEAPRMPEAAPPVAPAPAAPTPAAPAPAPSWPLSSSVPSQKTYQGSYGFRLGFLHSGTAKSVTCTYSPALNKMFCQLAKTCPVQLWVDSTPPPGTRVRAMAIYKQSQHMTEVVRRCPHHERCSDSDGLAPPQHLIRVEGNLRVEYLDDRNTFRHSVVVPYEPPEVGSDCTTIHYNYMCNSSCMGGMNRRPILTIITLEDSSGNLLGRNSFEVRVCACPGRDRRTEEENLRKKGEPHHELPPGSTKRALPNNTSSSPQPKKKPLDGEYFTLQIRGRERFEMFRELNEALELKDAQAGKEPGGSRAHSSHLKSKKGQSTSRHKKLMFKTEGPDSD
Summary of the method: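 Steps: transfect HepG2 with multiplexed cis reporter constructs; dose chemicals 24 h; extract RNA, reverse-transcribe, PCR-amplify reporter sequences; FAM-label, HpaI-digest, resolve fragments by CE. Activity fitted both directions relative to DMSO.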

[11] = target: Hepatocyte nuclear factor 4-alpha (Homo sapiens) (UniProt P41235); assay: ATG_HNF4a_TRANS: Attagene TRANS-FACTORIAL HepG2 Assay for human Hepatocyte Nuclear Factor 4 alpha (HNF4a) (AID 2282982; active means hit-call score of the fitted dose curve at least 0.9, where 1 is the maximum); conditions: HepG2 HNF4a transactivation reporter, mRNA readout
Hepatocyte nuclear factor 4-alpha (Homo sapiens), sequence (P41235 whole entry, looked up): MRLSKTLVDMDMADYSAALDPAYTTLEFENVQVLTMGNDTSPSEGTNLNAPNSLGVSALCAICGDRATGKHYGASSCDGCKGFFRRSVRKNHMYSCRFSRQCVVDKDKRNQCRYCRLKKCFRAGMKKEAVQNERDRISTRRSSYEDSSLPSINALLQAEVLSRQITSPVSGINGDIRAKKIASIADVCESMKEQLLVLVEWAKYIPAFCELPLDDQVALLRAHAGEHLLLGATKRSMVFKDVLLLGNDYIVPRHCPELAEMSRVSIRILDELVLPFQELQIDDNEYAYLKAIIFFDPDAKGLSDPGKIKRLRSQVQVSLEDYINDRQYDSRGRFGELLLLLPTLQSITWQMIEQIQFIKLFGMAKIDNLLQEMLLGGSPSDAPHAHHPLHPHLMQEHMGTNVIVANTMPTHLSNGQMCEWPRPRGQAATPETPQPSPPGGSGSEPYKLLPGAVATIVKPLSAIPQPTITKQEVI
Summary of the method: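 Transient MRTU transfection of HepG2, 24 h dosing. Readout: reporter mRNA via RT-PCR + capillary electrophoresis, fluorescence; activity fit upward relative to DMSO control.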

[12] = target: Nuclear receptor subfamily 4 group A member 2 (Homo sapiens) (UniProt P43354); assay: ATG_NURR1_TRANS: Attagene TRANS-FACTORIAL HepG2 Assay for human Nuclear Receptor Related Protein 1 (NURR1) (AID 2282985; active means hit-call score of the fitted dose curve at least 0.9, where 1 is the maximum); conditions: HepG2 Attagene TRANS reporter, mRNA readout
Nuclear receptor subfamily 4 group A member 2 (Homo sapiens), sequence (P43354 whole entry, looked up, the tested form may be a part): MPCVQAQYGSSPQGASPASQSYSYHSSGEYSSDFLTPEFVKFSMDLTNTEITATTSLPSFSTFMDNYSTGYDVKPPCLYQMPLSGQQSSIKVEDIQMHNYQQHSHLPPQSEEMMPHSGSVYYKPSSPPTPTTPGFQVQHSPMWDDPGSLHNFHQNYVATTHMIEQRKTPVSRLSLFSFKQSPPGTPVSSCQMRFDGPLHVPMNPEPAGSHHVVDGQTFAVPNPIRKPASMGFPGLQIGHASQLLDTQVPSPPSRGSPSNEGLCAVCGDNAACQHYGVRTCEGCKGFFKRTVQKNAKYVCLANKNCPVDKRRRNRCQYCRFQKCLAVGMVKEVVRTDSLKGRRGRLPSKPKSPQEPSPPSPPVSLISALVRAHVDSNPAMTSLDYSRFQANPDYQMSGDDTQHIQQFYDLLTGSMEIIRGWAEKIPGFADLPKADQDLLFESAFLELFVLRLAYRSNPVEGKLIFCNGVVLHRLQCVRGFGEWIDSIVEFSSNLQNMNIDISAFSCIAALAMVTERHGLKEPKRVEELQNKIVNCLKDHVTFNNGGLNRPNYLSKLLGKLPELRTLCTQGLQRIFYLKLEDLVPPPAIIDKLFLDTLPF
Summary of the method: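 Read-out: reporter mRNA induction by RT-PCR plus capillary electrophoresis with fluorescence detection, after 24 h dosing of transfected HepG2 cells. Exogenous NR-Gal4 chimera activity drives GAL4-UAS reporter; activity fitted upward versus DMSO.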

[13] = target: Transcriptional activator Myb (Homo sapiens) (UniProt P10242); assay: ATG_Myb_CIS: Attagene CIS-FACTORIAL HepG2 Assay for human Myeloblastosis (Myb) Proto-Oncogene Transcription Factor (AID 2282986); conditions: HepG2 Attagene CIS-FACTORIAL Myb reporter transcription; actives raise or lower the signal
Transcriptional activator Myb (Homo sapiens), sequence (P10242 whole entry, looked up): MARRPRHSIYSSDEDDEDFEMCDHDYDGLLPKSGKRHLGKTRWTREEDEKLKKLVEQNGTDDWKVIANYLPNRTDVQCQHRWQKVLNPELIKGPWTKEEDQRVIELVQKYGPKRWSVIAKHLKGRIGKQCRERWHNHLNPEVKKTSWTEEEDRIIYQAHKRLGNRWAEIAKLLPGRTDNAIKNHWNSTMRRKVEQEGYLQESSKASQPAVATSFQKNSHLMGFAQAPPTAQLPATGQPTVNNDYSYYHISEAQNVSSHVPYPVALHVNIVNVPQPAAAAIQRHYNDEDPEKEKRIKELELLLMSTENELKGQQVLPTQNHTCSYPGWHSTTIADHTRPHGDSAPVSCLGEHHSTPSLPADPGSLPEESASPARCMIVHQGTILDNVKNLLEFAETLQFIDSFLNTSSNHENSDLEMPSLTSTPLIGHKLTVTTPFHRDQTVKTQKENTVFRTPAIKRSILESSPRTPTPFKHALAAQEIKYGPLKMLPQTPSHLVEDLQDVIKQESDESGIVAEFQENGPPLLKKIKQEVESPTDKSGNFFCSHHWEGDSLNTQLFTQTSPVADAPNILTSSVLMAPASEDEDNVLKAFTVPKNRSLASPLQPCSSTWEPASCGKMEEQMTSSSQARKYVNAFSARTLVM
Summary of the method: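 After 24 h of compound dosing, total RNA from transfected HepG2 cells is reverse-transcribed and the reporter sequences amplified, labeled and separated by capillary electrophoresis. Values come from bidirectional fitting against DMSO.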

[14] = BSK_3C_TissueFactor: BioMAP Diversity Plus: 3C Assay for Tissue Factor Biomarker Activity (AID 2282997); conditions: BioMAP 3C HUVEC, tissue factor biomarker readout; actives raise or lower the signal
Summary of the method: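 Tissue factor on primary human umbilical vein endothelium was read by ELISA 24 h after dosing, gain or loss relative to DMSO. Cytotoxicity ran alongside via SRB (0.1%, TCA-fixed, 560 nm).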

[15] = BSK_3C_uPAR: BioMAP Diversity Plus: 3C Assay for Urokinase-type plasminogen activator receptor (uPAR) Biomarker Activity (AID 2282998); conditions: BioMAP 3C HUVEC, uPAR biomarker ELISA; actives raise or lower the signal
Summary of the method: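 Values derive from bidirectional curve fitting relative to DMSO, which served as baseline of activity. uPAR was measured by ELISA in human umbilical vein endothelial primary cultures 24 h after compound addition.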

[16] = BSK_3C_VCAM1: BioMAP Diversity Plus: 3C Assay for Vascular cell adhesion molecule 1 (VCAM1) Biomarker Activity (AID 2282999); conditions: BioMAP 3C HUVEC, VCAM1 ELISA, cytokine-stimulated; actives raise or lower the signal
Summary of the method: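 HUVEC primary cells, 24 h compound exposure; VCAM-1 by ELISA; gain/loss of signal fitted bidirectionally vs DMSO baseline.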

[17] = BSK_4H_Eotaxin3: BioMAP Diversity Plus: 4H Assay for Eotaxin 3 Biomarker Activity (AID 2283000); conditions: primary human endothelial cells (HUVEC); actives raise or lower the signal
Summary of the method: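 Human umbilical vein endothelial cells (BSK_4H system) dosed with test chemical; Eotaxin-3 (CCL26) measured by ELISA 24 h after dosing. Bidirectional curve fitting relative to DMSO negative control as baseline.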

[18] = target: Bile acid receptor (Homo sapiens) (UniProt Q96RI1); assay: ATG_FXR_TRANS: Attagene TRANS-FACTORIAL HepG2 Assay for Farnesoid X Receptor (FXR) (AID 2282979; active means hit-call score of the fitted dose curve at least 0.9, where 1 is the maximum;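 further: hits raise reporter mRNA above DMSO so AC50 marks FXR activation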); conditions: HepG2 Attagene TRANS FXR-GAL4 reporter transcription
Summary of the method: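 Reporter transcripts from transfected HepG2 cells were measured 24 h after dosing, using RT-PCR with capillary electrophoresis of 6-FAM-labelled fragments. The read-out reflects activity of exogenous FXR-Gal4 chimera on GAL4-UAS units, with induction relative to DMSO.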

[19] = target: Oxysterols receptor LXR-alpha (Homo sapiens) (UniProt Q13133); assay: ATG_LXRa_TRANS: Attagene TRANS-FACTORIAL HepG2 Assay for human Liver X Receptor alpha (LXRa) (AID 2282980; active means hit-call score of the fitted dose curve at least 0.9, where 1 is the maximum); conditions: HepG2 Attagene TRANS reporter, LXRa transactivation
Oxysterols receptor LXR-alpha (Homo sapiens), sequence (Q13133 whole entry, looked up, the tested form may be a part): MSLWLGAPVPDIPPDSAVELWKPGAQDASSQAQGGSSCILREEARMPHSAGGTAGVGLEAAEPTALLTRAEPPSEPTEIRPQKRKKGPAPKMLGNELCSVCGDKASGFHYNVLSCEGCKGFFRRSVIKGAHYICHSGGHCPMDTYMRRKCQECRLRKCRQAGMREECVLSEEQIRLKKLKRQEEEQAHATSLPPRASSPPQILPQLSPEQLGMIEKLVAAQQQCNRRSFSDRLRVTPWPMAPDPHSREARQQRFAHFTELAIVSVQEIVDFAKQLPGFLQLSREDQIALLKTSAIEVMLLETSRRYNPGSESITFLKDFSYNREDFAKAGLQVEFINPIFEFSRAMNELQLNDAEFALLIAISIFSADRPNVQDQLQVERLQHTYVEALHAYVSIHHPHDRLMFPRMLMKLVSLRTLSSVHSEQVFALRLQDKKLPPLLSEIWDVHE
Summary of the method: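 Chemical-induced reporter mRNA measured by RT-PCR with fluorescent labelling and capillary electrophoresis after 24 h dosing of transiently transfected HepG2 cells expressing exogenous NR-Gal4 chimeras; increases scored against DMSO baseline.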

[20] = target: Oxysterols receptor LXR-beta (Homo sapiens) (UniProt P55055); assay: ATG_LXRb_TRANS: Attagene TRANS-FACTORIAL HepG2 Assay for human Liver X Receptor beta (LXRb) (AID 2282981; active means hit-call score of the fitted dose curve at least 0.9, where 1 is the maximum); conditions: HepG2 Attagene TRANS GAL4-LXRb reporter, mRNA
Oxysterols receptor LXR-beta (Homo sapiens), sequence (P55055 whole entry, looked up, the tested form may be a part): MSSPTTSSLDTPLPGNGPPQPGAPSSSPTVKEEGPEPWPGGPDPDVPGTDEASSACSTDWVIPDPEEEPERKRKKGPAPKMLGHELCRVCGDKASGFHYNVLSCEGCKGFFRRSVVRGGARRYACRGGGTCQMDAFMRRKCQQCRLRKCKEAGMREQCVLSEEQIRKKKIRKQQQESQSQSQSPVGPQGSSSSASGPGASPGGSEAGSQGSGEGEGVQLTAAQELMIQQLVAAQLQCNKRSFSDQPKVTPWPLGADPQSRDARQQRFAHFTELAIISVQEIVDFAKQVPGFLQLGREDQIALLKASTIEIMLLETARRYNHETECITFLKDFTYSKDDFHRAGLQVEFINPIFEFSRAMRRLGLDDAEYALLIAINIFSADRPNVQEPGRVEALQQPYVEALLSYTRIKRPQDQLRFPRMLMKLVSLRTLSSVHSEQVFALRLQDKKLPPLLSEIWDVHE
Summary of the method: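 Readout: fluorescent reporter mRNA fragments resolved by capillary electrophoresis after RT-PCR. System: transiently transfected human HepG2, exogenous LXRb-Gal4 chimera driving GAL4-UAS reporter, 24 h dosing. Activity fitted upward against DMSO baseline.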

Measured: AC50

O=C(Oc1ccccc1)c1ccc(O)cc1
inactive: [1] | [2] | [3] | [4] | [5] | [6] | [7] | [8] | [9] | [10]

O=S(=O)(O)c1ccc(O)c2ncccc12
not listed: [13] | [14] | [15] | [16] | [17] | [18] | [19] | [20]
inactive: all other assays above

CCCCc1ccc(N)cc1
active: [8] 27.2 µM
not listed: [14] | [15] | [16] | [17] | [18] | [19] | [20]
inactive: all other assays above

Cc1ccc(C(C)C)cc1O
not listed: [10] | [14] | [15] | [16] | [17] | [18] | [19] | [20]
inactive: all other assays above

CC1(C)[C@@H]2CC[C@@]1(C)[C@H](O)C2
inactive: [1] | [13] | [4] | [5] | [6] | [8] | [9] | [10]

Cc1cc(C2(c3cc(C)c(O)cc3C)OS(=O)(=O)c3ccccc32)c(C)cc1O
not listed: [3] | [7] | [12] | [18] | [19] | [20]
inactive: all other assays above

CO[Si](C)(OC)c1ccccc1
active: [8] 16.2 µM
inactive: [1] | [2] | [12] | [13] | [4] | [5] | [6] | [9] | [10]

CCCCCCC#CC(=O)OC
active: [8] 21.6 µM
inactive: [1] | [11] | [2] | [3] | [13] | [4] | [5] | [6] | [9]

CC(C=O)Cc1ccc(C(C)C)cc1 (centres undefined)
not listed: [14] | [15] | [16] | [17] | [18] | [19] | [20]
inactive: all other assays above

C=C[Si](OCC)(OCC)OCC
not listed: [11] | [12] | [18] | [19] | [20]
inactive: all other assays above

O=C1c2ccccc2C(=O)N1SC1CCCCC1
active: [8] 65.4 µM | [10] 167 µM
not listed: [1] | [2] | [14] | [15] | [16] | [17]
inactive: all other assays above

NCCOCCO
inactive: [1] | [11] | [13] | [4] | [5] | [6] | [8] | [9] | [10]

Cc1ccc2n[nH]nc2c1
not listed: [11] | [12] | [18] | [19] | [20]
inactive: all other assays above

CCCCCCOC(=O)CCCCC
not listed: [2] | [14] | [15] | [16] | [17] | [18] | [19] | [20]
inactive: all other assays above

N#Cc1ccc(CC(=NNC(=O)Nc2ccc(OC(F)(F)F)cc2)c2cccc(C(F)(F)F)c2)cc1
not listed: [2] | [3] | [11] | [12] | [13] | [18] | [19]
inactive: all other assays above

CCN(CC)c1ccc(C(=C2C=CC(=[N+](CC)CC)C=C2)c2ccc(S(=O)(=O)O)cc2S(=O)(=O)[O-])cc1
not listed: [14] | [15] | [16] | [17] | [18] | [19] | [20]
inactive: all other assays above

Nc1cc([N+](=O)[O-])ccc1O
inactive: [1] | [11] | [2] | [3] | [12] | [13] | [4] | [5] | [6] | [7] | [9] | [10] | [14] | [15] | [16] | [17]
active: [8] 38.1 µM | [17] 14.9 µM

CC1(C)[C@H]2CC[C@]1(C)[C@H](O)C2
inactive: [1] | [2] | [12] | [13] | [4] | [6] | [8] | [9] | [10]

CCCCC(CC)COCCC#N (centres undefined)
not listed: [11] | [12] | [18] | [19] | [20]
inactive: all other assays above

COC(=O)Cc1cccc2ccccc12
inactive: [1] | [2] | [13] | [4] | [6] | [7] | [8] | [9] | [10]

O=S(=O)(O)c1cccc2c(S(=O)(=O)O)cccc12
inactive: [1] | [2] | [13] | [4] | [5] | [6] | [7] | [8] | [9] | [10]

Source: PubChem BioAssay (EPA / NIEHS)
